Screening data: PubChem BioAssay, several laboratories
Gli-Sufu block = antagonists of Gli-Sufu signaling. Sufu-KO-LIGHT fibroblasts, Gli luciferase reporter luminescence. inhibition, % at 5 µM. actives 0.74% (n = 340,000);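 active = inhibition above about 55%, limit read from the data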;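 note: 0% = DMSO-treated cells and 100% = wells with medium but no cells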
Jurkat NFkB inh = inhibitors of the PMA/ionomycin-induced NF-kB reporter in Jurkat cells. actives 0.53% (n = 330,000). PMA/ionomycin-induced NF-kB luciferase reporter, luminescence. inhibition, % at 4 µM; in the data active = inhibition above about 50%
697 NFkB inh = lowers PMA/ionomycin-induced NF-kB signal in 697 B cells | 697 B-cell NF-kB luciferase reporter, 16 h | inhibition, % at 4 µM | actives 0.33% (n = 330,000) | AID 435022; in the data active = inhibition above about 35%
SMARCA2 act = SMARCA2 function activation, primary screen; MG213 cells, MMTV-luciferase reporter, dexamethasone, overnight; activation, % at 9.1 µM; actives 1% (n = 370,000); AID 652017; in the data active = activation above about 7.8%;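 note: 0% = vehicle wells and 100% = reference activator wells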
esBAF inh = blocks esBAF chromatin remodeling in mouse ES cells | Bmi1-luciferase knock-in reporter, 24 h; 100% = twice the neutral-well signal | reporter increase, % at 12.5 µM | actives 2% (n = 350,000) | AID 602393; in the data active = activation above about 40%;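 note: 0% = median of the plate's neutral control wells and 100% = double that signal; a rise in the Bmi1 reporter signal indicates esBAF inhibition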
* marks the source's active call; other numbers are inactive results; ? = inconclusive; . = no result given. Only some compounds are listed: those with a hit (about 3.3% of all), similar ones and a draw of the others.

SMILES | Gli-Sufu block | Jurkat NFkB inh | 697 NFkB inh | SMARCA2 act | esBAF inh
COc1ccc(NC(=S)c2ccc(N(C)C)cc2)cc1 | -89 | -100 | -105 | 5 | .
COc1ccc(OCc2cc(C(=O)NC(C)c3nc(C)cs3)no2)c(Cl)c1 (stereo not drawn) | . | . | . | 0 | 61*
CC(=O)Nc1ccc2c(c1)nc1n2CCOC1 | -5 | -11 | 0 | -4 | -7
CC(C)NC(=O)N(C)C[C@@H]1Oc2c(NC(=O)c3cnccn3)cccc2C(=O)N([C@@H](C)CO)C[C@H]1C | . | . | . | . | -2
CCC1CCc2c(sc(NC(=O)c3cccnc3)c2C(N)=O)C1 (stereo not drawn) | -19 | -18 | -31 | 3 | 38*
CCNC(=O)[C@H]1[C@H](CO)[C@H]2Cn3c(ccc(C4=CCCCC4)c3=O)[C@H]2N1Cc1ccccc1F | . | . | . | . | -3
COc1cc(-c2nc(-c3ccc(Br)o3)no2)cc(OC)c1OC | 3 | -6 | 4 | -5 | 23
Cc1ccc(C(=O)Cn2cnc3ccccc3c2=O)cc1 | -56 | -84 | -100 | 5 | 56*
N/C(=N\OC(=O)COc1ccccc1)c1ccccn1 | -57 | -73 | -39 | 5 | 49*
Cc1cccc(NC(=S)N2N=CCC2c2ccccc2)c1 (stereo not drawn) | -51 | -24 | -8 | 3 | 49*
CN(C)C1CCN(Cc2cc(COCc3ccccc3)c3cccnc3c2O)C1 (stereo not drawn) | 57* | 25 | -61 | . | -74
CCOc1ccc(NC(=O)COc2ccccc2)c([N+](=O)[O-])c1 | -5 | -48 | -25 | 5 | 62*
c1csc(-c2csc(-c3cccs3)n2)c1 | -30 | -76 | -66 | 0 | 53*
CCCNC(=O)C[C@@H]1CC[C@@H]2[C@@H](COc3ccc(NC(=O)c4ccc(OC)cc4)cc3C(=O)N2C)O1 | . | . | . | . | -6
O=C(Nc1nnc(-c2ccc(F)cc2)s1)c1ccco1 | -5 | 0 | -67 | 2 | 46*
COc1ccc(CN(C)C[C@@H]2OCCCC[C@H](C)Oc3ccc(NS(=O)(=O)c4ccc(C)cc4)cc3C(=O)N([C@H](C)CO)C[C@@H]2C)cc1 | . | . | . | . | -2
O=C(Nc1cc2c(cc1C(=O)O)OCCCO2)c1ccc(C(F)(F)F)cc1 | -18 | -9 | -77 | 2 | 55*
O=c1[nH]cnc2sc(-c3ccccc3)cc12 | -41 | -3 | -37 | 7 | 49*
CN1CCN(Cn2cc(/C=C/C(=O)c3ccccc3)c3ccccc32)CC1 | -60 | -48 | -101 | . | 62*
C[C@@H]1CCCCO[C@@H](CN(C)C(=O)Nc2ccc3c(c2)OCO3)[C@H](C)CN([C@H](C)CO)C(=O)c2cc(NS(=O)(=O)c3cn(C)cn3)ccc2O1 | . | . | . | . | 7
COc1ccc(F)cc1-c1cc(C(=O)NC2CCCCC2)[nH]n1 | . | . | . | 2 | 49*
CC(C)NC(=O)c1ccc2c3n(nc2c1)-c1ccc(Cl)cc1CO3 | -94 | -30 | -65 | 4 | 75*
COCCCNc1ccn2nc(-c3ccc(OCCN4CCOCC4)cc3)cc2n1 | . | . | . | 7.9* | ?
COc1ccc(NC(=S)Nc2ccc3nccnc3c2)cc1 | -34 | . | . | -1 | 65*
CC=Cc1ccc2n(c1=O)C[C@@H]1[C@@H](CO)[C@H](C(=O)N[C@H](C)c3ccccc3)[C@H]2N1Cc1cccnc1 (mixture of isomers) | . | . | . | . | -9
SMILES | Gli-Sufu block | Jurkat NFkB inh | 697 NFkB inh | SMARCA2 act | esBAF inh
Cc1noc(C)c1S(=O)(=O)Nc1ccc2c(c1)C(=O)N([C@H](C)CO)C[C@@H](C)[C@@H](CN(C)Cc1ccncc1)OCCCC[C@H](C)O2 | . | . | . | . | -1
Cc1nonc1NC(=O)c1oc2ccc(F)cc2c1C | -14 | -30 | 2 | 2 | 19
CCOC(=O)c1sc(NC(=O)C(C)(C)C)cc1C | -70 | -88 | -65 | 4 | 57*
CN1C(=O)c2cc(NC(=O)Cc3ccccc3)ccc2OC[C@H]2O[C@@H](CC(=O)NCc3ccc(Cl)cc3)CC[C@H]21 | . | . | . | . | 4
O=C(COc1ccc(Br)cc1CO)Nc1ccccc1 | -47 | -40 | -34 | 2 | 56*
Cc1nc2cc(NCc3ccc(Cl)cc3)ccc2n1C | -30 | -133 | -202 | 6 | -4
CC1CCN(C(=O)CSc2nc3ccccc3[nH]2)CC1 | -59 | -82 | -116 | 3 | 51*
O=[N+]([O-])c1ccccc1OCCCOc1cccc2cccnc12 | -34 | -31 | -50 | 2 | 60*
COc1ccc(C2=CC(=O)CC(C)(C)C2)cc1 | -17 | -7 | -2 | 2 | 2
Cc1ccc(N=Cc2sc(O)c3ccccc23)c(C)c1 | -82 | -40 | -31 | -1 | 74*
CN(C)CC(=O)N[C@@H]1CC[C@@H](CCn2cc(C3CCCCC3)nn2)O[C@@H]1CO | . | . | . | . | 0
Cc1ccccc1S(=O)(=O)/N=C(/Nc1nc2ccccc2s1)c1ccccc1 | -3 | -2 | -107 | 4 | 62*
O=C(C[C@@H]1CC[C@@H]2[C@H](COC[C@H](O)CN2C(=O)c2ccccc2)O1)NCc1ccc(-c2ccccc2)cc1 | . | . | . | . | 1
Cc1ccc(S(=O)(=O)N2Cc3ccccc3CC2C(=O)NC(C)(C)C)cc1 (stereo not drawn) | 5 | 13 | 2 | -2 | 0
c1ccc(Cn2c3ccccc3c3nnc(SCCN4CCCCC4)nc32)cc1 | 1 | -6 | -24 | 7.9* | .
O=C(C[C@H]1CC[C@H]2[C@@H](COC[C@@H](O)CN2C(=O)Nc2ccc(C(F)(F)F)cc2)O1)NCC1CCCCC1 | . | . | . | . | 2
Cc1oc(C(C)(C)C)cc1C(=O)Nc1ccc(C(=O)O)cc1 | 1 | 15 | -75 | 4 | 76*
COC(=O)c1c(C)[nH]c(/C=N/Nc2ccccc2)c1C | 53 | 0 | -27 | 15* | .
Cc1ccc(S(=O)(=O)N2Cc3ccccc3CC2C(=O)Nc2ccc3c(c2)OCO3)cc1 (stereo not drawn) | -6 | -27 | -7 | -1 | 66*
CO[C@H](CN(C)S(=O)(=O)c1ccc(Cl)cc1)[C@H](C)CN(C(=O)Nc1ccccc1F)[C@H](C)CO | . | . | . | . | 2
COc1cccc(-c2nc(NC3CCCC3)c3ccccc3n2)c1O | 9 | -8 | -11 | -2 | -1
COc1ccccc1C/C(N)=N/OC(=O)c1ccc(C)c([N+](=O)[O-])c1 | -6 | 2 | 9 | -3 | .
O=C(CCn1nnc2ccccc21)N1CCN(Cc2ccc3c(c2)OCO3)CC1 | . | . | . | -6 | .
CC(C)(C)c1ccc(C(=O)N2CCCC2)s1 | -1 | -57 | -36 | 0 | 47*
Cc1cc(C)nc(Nc2n[nH]c(-c3ccc(C(C)(C)C)cc3)n2)n1 | -40 | -47 | -108 | 1 | 55*
COc1ccccc1NC(=O)c1sc2nc(C)cc(C)c2c1N | -11 | -9 | 29 | 4 | 3
Cn1c(-c2ccc3ccccc3n2)nc2cnccc21 | -56 | -99 | -82 | 7 | 66*
COc1ccc(-c2cc(C(=O)N3CCCCCC3)no2)cc1OC | -81 | -59 | -48 | 1 | 71*
